Bioassay records: PubChem, The Scripps Research Institute Molecular Screening Center
CHO-K1 Ca antag – counter-screen for M1 antagonists: effect in parental CHO-K1 cells; AID 602250; 360,000 tested, 0.6% active; ATP-induced calcium, Fluo-8 fluorescence; inhibition, % at 3 µM;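 active = inhibition above a per-plate cutoff, the plate's mean sample inhibition plus 3 SD, cut at about 24% in these data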;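 note: 0% = DMSO plus EC80 ATP and 100% = DMSO alone without ATP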
M1 PAM parental – nonselective activator or artifact in parental CHO-K1 calcium assay. AID 602247. activation, % at 3 µM. 360,000 tested, 0.02% active. ATP EC20, Fluo-8 calcium fluorescence; 0% at ATP EC20, 100% at ATP max;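 active = activation above the run cutoff, the mean activation of all test compounds plus 3 SD, cut at about 40% in these data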;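 note: peak over basal fluorescence ratio in a 140 s read after ATP addition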
CHRM1 agonist – agonists of human M1 muscarinic receptor; P11229; AID 588814; 360,000 tested, 0.33% active; activation, % at 3 µM; CHO-K1 hM1, Fluo-8 calcium fluorescence, agonist mode; 0% DMSO, 100% acetylcholine EC100;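 active = activation above the run's mean compound activation plus 3 SD, cut at about 16% in these data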;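 note: peak over basal fluorescence ratio within a 140 s kinetic read after compound addition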
Target sequence (P11229 whole entry, looked up): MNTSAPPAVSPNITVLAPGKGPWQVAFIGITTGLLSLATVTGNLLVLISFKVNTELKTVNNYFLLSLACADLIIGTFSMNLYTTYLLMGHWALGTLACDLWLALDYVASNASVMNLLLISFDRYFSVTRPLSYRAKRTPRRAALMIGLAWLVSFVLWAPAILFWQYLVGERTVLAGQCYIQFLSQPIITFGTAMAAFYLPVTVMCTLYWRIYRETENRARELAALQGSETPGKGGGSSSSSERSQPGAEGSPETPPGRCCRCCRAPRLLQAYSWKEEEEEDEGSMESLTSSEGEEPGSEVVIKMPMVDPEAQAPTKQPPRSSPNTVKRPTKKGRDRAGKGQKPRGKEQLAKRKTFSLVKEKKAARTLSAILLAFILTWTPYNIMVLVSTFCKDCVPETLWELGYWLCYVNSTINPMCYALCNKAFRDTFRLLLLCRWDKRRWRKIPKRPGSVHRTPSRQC
M1 antag – human CHRM1 antagonism. 360,000 tested, 1.3% active. inhibition, % at 3 µM. P11229. CHO-K1 hM1, Fluo-8 calcium fluorescence, ACh EC80 antagonist;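 active = percent inhibition above its own plate's cutoff, namely the mean of that plate's compound wells plus 3 SD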;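 note: peak over basal fluorescence ratio during 140 s after agonist addition; 0% = ACh EC80 plus DMSO and 100% = DMSO alone without agonist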
M1 PAM – potentiates human M1 receptor response to acetylcholine; 360,000 tested, 0.088% active; P11229; CHO-K1 hM1, Fluo-8 calcium fluorescence, ACh EC20; 0% = ACh EC20, 100% = maximal ACh; activation, % at 3 µM; in the data active = activation above about 19%, passing the limit was not always enough
M1 ag parental – counter-screen for M1 agonists: effect in parental CHO-K1 cells; activation, % at 3 µM; Fluo-8 calcium fluorescence; scaled to maximal ATP response, vehicle zero; 360,000 tested, 0.48% active; in the data active = activation above about 15%;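 note: untransfected CHO-K1 host cells lacking M1 receptor as counterscreen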
The depositor's hits bear a star. Shown are actives, neighbours in structure and some others; about 2.4% of the full set was active somewhere.

SMILES	CHO-K1 Ca antag	M1 PAM parental	CHRM1 agonist	M1 antag	M1 PAM	M1 ag parental
CC(Oc1ccc(F)cc1)c1ccnc2nc(/N=C/N(C)C)nn12 (stereo not given)	1.2	-11.2	-10.7	7.8	-5.1	-0.3
CC(=O)Nc1cncc(-c2ccccc2F)n1	5.1	6.6	-4.0	-2.3	1.9	0.4
C=CCc1ccccc1OCCNCCCOC	23.7*	-16.3	-12.2	20.0	-14.8	-0.3
COC(=O)c1cc(S(=O)(=O)N2CCN(c3cccc(C)c3C)CC2)c[nH]1	13.2	-2.6	0.2	34.4*	-21.2	7.7
O=C(CCCN1C(=O)/C(=C/c2cccs2)SC1=S)Nc1cccc(O)c1	15.2	-4.8	-1.3	24.8*	-17.1	9.3
O=C(Nc1cccnc1)c1cn(-c2ccccc2)nc1-c1cccs1	-5.4	5.5	-1.4	5.6	-9.4	4.9
CCOP(=O)(OCC)C(NC(=O)Nc1ccc(Cl)cc1)c1ccccc1 (stereo not given)	-3.6	24.0	-4.5	4.0	4.3	2.3
CCOC(=O)C1CCCN(Cc2nc(N)nc(Nc3ccccc3OC)n2)C1 (stereo not given)	-10.6	19.9	19.5*	-8.7	14.8	1.0
CN(C(=O)COC(=O)c1n[nH]c2ccccc12)C1CCS(=O)(=O)C1 (stereo not given)	-12.1	9.6	-5.4	-8.3	1.3	-0.2
Clc1cccc(COn2c(-c3ccc(Cl)cc3Cl)nc3ncccc32)c1	-4.9	23.2	-5.4	1.6	-7.6	0.7
CN1CCN(Cc2nnc(-c3ccccc3)o2)CC1	-4.8	-21.4	-2.2	-2.6	0.2	0.1
COc1ccc(CNc2nc(SCC(=O)NCc3ccco3)nc3ccccc23)cc1	-3.4	15.0	-7.5	-8.9	-2.6	15.9*
CSc1nnc(C2CCN(CC(=O)Nc3ccccc3N3CCOCC3)CC2)n1C(C)C	-8.4	17.0	-4.4	-15.2	8.5	1.2
CCOc1ccc(CCNC(=O)COc2cccc(-n3cnnn3)c2)cc1OCC	0.4	-7.8	-0.8	-17.0	4.3	1.4
O=c1c2cc(F)ccc2sn1-c1ccccc1	-9.2	10.0	9.7	5.3	1.4	19.1*
CCCCN(C)C(=O)C1CCN(Cc2ccc(OCc3ccccc3)cc2)CC1	3.3	-4.0	-6.2	41.0*	-20.6	0.6
COc1ccc([C@@H]2[C@H]3C(=O)N(c4cccc(C(F)(F)F)c4)C(=O)[C@H]3ON2C)cc1	-30.0	15.4	-5.7	-17.5	11.8	0.2
COc1cccc(Nc2nc(C(N)Cc3ccc(F)cc3)cs2)n1 (stereo not given)	-0.8	21.0	12.3	-0.1	7.2	15.2*
CN1CCN(c2nc3c(c(=O)n(C)c(=O)n3C)n2Cc2ccccc2Cl)CC1	0.3	0.9	-10.4	57.4*	-28.2	0.0
Cc1noc(C)c1COc1ccc(C(=O)OCC(N)=O)cc1	27.2*	-15.6	-3.6	5.7	-7.2	-0.2
CCCCOc1ccc(Br)cc1CSC(=N)N	33.6*	-14.8	-1.2	26.3*	-18.1	6.8
O=C1c2cccc3c(N4CCCCC4)ccc(c23)C(=O)N1CCO	0.7	1.4	12.2	0.5	3.2	16.5*
O=C(Nc1ccc(Cn2ccnc2)cc1)c1cccc(C(F)(F)F)c1	-8.5	4.0	-5.5	-7.8	3.1	0.7
CCc1ccccc1NC(=O)C1(S(=O)(=O)c2ccc(C)cc2)CC1	-20.9	12.2	-8.2	-20.9	10.9	0.0
CCCCn1c(N)c(N(CC(C)C)C(=O)c2ccc(OCC3CCCO3)cc2)c(=O)[nH]c1=O (stereo not given)	-7.0	-0.4	2.2	4.3	2.0	1.3
COc1cc(/C=N/NC(=O)c2ccc(CN3C(=O)c4cccc5cccc3c45)cc2)cc(OC)c1O	5.8	3.3	13.3	-0.6	6.1	15.5*
CCOC(=O)c1c(C)[nH]c(C(=O)CN2C(=O)NC(C)(C)C2=O)c1C	6.3	-14.9	-1.6	12.5	-1.5	0.3
